# Target: Glucose transporter (Leishmania mexicana) (UniProt O61059)
# Assay: ST_JUDE_LEISH: Cytotoxicity at 2uM final concentration against transgenic Leishmania Mexicana promastigotes LmGT2 that are glucose transport deficient and complemented with the L. Mexicana glucose transporter 2. Activity is measured by DNA content using SYBR green in vitro
# Assay type: functional
row,Compound,inhibition [%]
1,O=C(C=Cc1ccc(Cl)c(Cl)c1)NCCCCCN1CCC(CCCNC(=O)c2ccc3c(c2)OCO3)CC1,-3.71
2,Cc1cc(Br)c(OCCCON2C(=N)N=C(N)NC2(C)C)c(Br)c1,1.2
3,COCCCNc1sc(S(=O)(=O)c2ccccc2)nc1S(=O)(=O)c1ccc(Cl)cc1,1.01
4,Cc1nnc(-c2ccc3ccccc3c2)c2cn(-c3cccc([N+](=O)[O-])c3)nc12,3.91
5,Cc1cccc(C)c1N1CCN(C2CCC(NC(=O)c3cc4ccccc4[nH]3)CC2)CC1 (stereo not given),-0.14
6,CC(CN(C)C)C(=O)Nc1ccc(-c2ccc(-c3nc4cc(C(F)(F)F)ccc4[nH]3)cc2)cc1 (stereo not given),9.66
7,O=C(Nc1nc2cc(S(=O)(=O)NCCc3cccc(F)c3)ccc2n1CCCn1ccnc1)c1ccc(Cl)cc1,4.97
8,CCc1ccc(C2=Nn3c(nnc3-c3cccs3)SC2)cc1,-0.08
9,CCn1ccc2c(N3CCCC3=O)cc(C(=O)N[C@@H](Cc3ccccc3)[C@H](O)CNC3CCCCC3)cc21,0.18
10,COc1ccc(-c2cccc(NC(=O)c3ccc(C#N)cc3)c2)cc1CN1CCCN(C)CC1,0.9
11,COc1ccc2c(=NN=C(C)c3ccccn3)cc(C)[nH]c2c1,4.08
12,COc1cc(C2CCCCC2)c(OC)cc1CC1c2cc(O)c(Cl)cc2CCN1C (stereo not given),12.9
13,Cc1ccc(C)c(Cn2c(N3CCC(C(=O)NCc4cccs4)CC3)nc3ccccc32)c1,-0.43
14,COc1ccc2[nH]ccc(=NN=Cc3ccccc3F)c2c1,7.56
15,CCCCn1c(-c2ccco2)nc2c(c(=O)c3ccccc3n2C)c1=O,4.14
16,c1ccc(Oc2ccc(Nc3nc(NCCc4c[nH]cn4)nc(NC4CCCC4)n3)cc2)cc1,6.19
17,O=C(NCc1ccccc1[S+]([O-])c1ccccc1CO)C(F)(F)F (stereo not given),0.55
18,CO/C(=C/C=C/c1cc2cc(Cl)c(Cl)cc2[nH]1)C(=O)NC1CC(C)(C)N(C)C(C)(C)C1,-0.41
19,COc1ccc(CNCc2cccc(-c3cccc(-c4nc5cccc(C)c5[nH]4)c3)c2)cc1,7.72
20,COc1ccc2nc(C)cc(NCc3ccc4ccccc4c3)c2c1,5.11

row,Compound,inhibition [%]
1,Cc1ccc(Nc2nc(N/N=C/c3cccc([N+](=O)[O-])c3)nc(Nc3ccccc3)n2)c(C)c1,-0.87
2,O=S(=O)(ON=C1CCc2ccccc21)c1ccc(Cl)cc1,3.35
3,CCCCCN1CCCC(NS(=O)(=O)c2ccc(C(=O)Nc3cccc(C(F)(F)F)c3)cc2)C1 (stereo not given),0.39
4,CC(C)Cc1c(O)nc(SCCN2CCOCC2)[nH]c1=O,-0.43
5,COc1cc(NC(=O)N2CCc3ccc(OCCN4CCCCC4)cc32)cc(C(F)(F)F)c1,3.59
6,CN(C)CCNc1cc(-c2ccc3ccccc3c2)nc2ccccc12,-0.48
7,COc1ccc(-c2cnc(N)c(-c3ccc(O)c(OC)c3)c2)cn1,1.13
8,CCNCc1ccc(-c2cccc(-c3nc4ccccc4[nH]3)c2)cc1,3.49
9,CCCCCCN1CCC(NCc2cccc([N+](=O)[O-])c2)CC1,4.96
10,Cn1cncc1CNCc1ccc(-c2cccc(-c3nc4ccccc4[nH]3)c2)cc1,-4.84
11,Cc1ccc(-c2nnc(Nc3ccc(OCC(N)=O)cc3)c3ccccc23)cc1S(=O)(=O)NCC1CCCO1 (stereo not given),2
12,O=C(NC1CC1)c1ccc(N2CCN(Cc3ccc(Cl)cc3)CC2)nc1,-0.4
13,COCCn1c(-c2nc(-c3ccc(F)cc3)cnc2N)nc2ccccc21,-0.94
14,CC(Cc1ccc(CN(CC(N)=O)Cc2ccc(CC(C)NCCc3cccc(Cl)c3)cc2)cc1)NCCc1cccc(Cl)c1 (stereo not given),7.2
15,COc1ccc(NC(=O)[C@H](CC(C)C)Nc2cc(C)nc(NCc3ccccc3C)n2)cc1,0.33
16,C[C@H](Cc1ccc(C[C@@H](C)NCC(O)c2cc(Cl)c(N)c(Cl)c2)cc1)NCC(O)c1cc(Cl)c(N)c(Cl)c1 (stereo not given in full),1.14
17,Cc1[nH]c2ccccc2c(=O)c1Br,-5.87
18,Cc1cc(F)ccc1Nc1nc(N(C)c2ccccc2)c2cc(OCCCN(C)C)ccc2n1,4.25
19,O=[N+]([O-])c1cccc(-c2ccc(C=NNc3cc(N4CCCC4)nc(N4CCCC4)n3)o2)c1,3.82
20,Cc1cccc2nc(-c3cccc(-c4cccc(CNCCCN5CCCC5=O)c4)c3)[nH]c12,-1.17
